# Measured values reported in paper PMC4336329 (PLoS ONE, 2015).
# About 14,000 (4.5%) of roughly 310,000 compounds showed an effect of 50% or more. Effects have a minus sign here. The list comes from a sample in which strong results are over-represented; it also holds similar structures and randomly drawn compounds.
# Target: human ether-à-go-go-related gene (hERG) potassium channel (human, UniProt Q12809)
# Experiment: primary screen, population patch clamp on CHO cells stably expressing hERG; higher = less effect of the substance
# 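Also: peak tail current of the secondary pulse compared with the same well before compound.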
# Chain of human ether-à-go-go-related gene (hERG) potassium channel (Q12809 whole entry, looked up): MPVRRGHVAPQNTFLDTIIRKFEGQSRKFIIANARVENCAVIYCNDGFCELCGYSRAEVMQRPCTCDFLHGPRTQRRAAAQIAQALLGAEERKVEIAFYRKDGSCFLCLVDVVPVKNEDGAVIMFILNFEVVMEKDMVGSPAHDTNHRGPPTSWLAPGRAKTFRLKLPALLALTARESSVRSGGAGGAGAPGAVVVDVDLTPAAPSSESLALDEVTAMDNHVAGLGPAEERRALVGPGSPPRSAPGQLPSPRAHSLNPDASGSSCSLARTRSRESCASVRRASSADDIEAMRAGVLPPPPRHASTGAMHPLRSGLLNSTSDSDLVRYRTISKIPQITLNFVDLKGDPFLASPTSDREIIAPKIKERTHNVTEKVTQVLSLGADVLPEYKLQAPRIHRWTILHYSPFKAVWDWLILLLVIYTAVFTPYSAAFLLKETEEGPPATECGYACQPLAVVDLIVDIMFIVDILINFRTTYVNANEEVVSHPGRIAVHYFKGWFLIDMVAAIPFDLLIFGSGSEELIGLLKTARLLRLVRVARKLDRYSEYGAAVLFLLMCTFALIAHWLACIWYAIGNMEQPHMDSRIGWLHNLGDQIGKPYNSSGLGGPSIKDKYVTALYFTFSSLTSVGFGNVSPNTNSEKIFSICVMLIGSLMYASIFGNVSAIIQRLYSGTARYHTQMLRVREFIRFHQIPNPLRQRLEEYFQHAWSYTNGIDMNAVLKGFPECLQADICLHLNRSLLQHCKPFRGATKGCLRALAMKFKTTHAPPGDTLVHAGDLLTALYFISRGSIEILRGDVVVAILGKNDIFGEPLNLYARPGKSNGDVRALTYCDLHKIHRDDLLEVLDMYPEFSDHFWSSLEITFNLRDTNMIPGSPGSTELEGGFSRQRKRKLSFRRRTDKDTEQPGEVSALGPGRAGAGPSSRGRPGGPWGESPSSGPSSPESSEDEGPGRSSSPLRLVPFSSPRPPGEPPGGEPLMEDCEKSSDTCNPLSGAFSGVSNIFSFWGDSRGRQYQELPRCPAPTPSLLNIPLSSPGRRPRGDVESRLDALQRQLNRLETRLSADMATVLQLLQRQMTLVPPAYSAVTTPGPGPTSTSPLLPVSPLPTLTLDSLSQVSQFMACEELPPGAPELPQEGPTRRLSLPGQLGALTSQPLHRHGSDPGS
row,Structure (SMILES),"hERG current change (%, negative = inhibition) at 10uM [%]"
1,O=C(NCc1ccco1)C1CC(c2ccc(Cl)cc2)=NO1 (stereo not shown),1.47
2,CC(=Nc1ccccc1)c1sc2ccccc2c1O,-10.8
3,CCOc1c2ccc(C(=O)N[C@H](C)C3CCCCC3)cc2nn1CCOC,-18.2
4,O=C(O)C(=O)O.O=[N+]([O-])c1ccc(OCCN2CCCCCC2)cc1,-86.1
5,CN(C)S(=O)(=O)N1CCN(c2ccc([N+](=O)[O-])cc2)CC1,-76.7
6,CCOc1ccc(-n2ccnc2SCC(=O)Nc2nnc(CC)s2)cc1,-11.9
7,COC(=O)C1=C(c2ccc(OC(F)(F)F)cc2)C[C@@H]2CC[C@H]1N2C(=O)N1CCCC1,-47.9
8,O=C1N(CCCCN2C(=O)C3(OCCO3)c3ccccc32)c2ccccc2C12OCCO2,6.9
9,CC1CCN(c2ccc(/C=N\Nc3nncn3N)cc2[N+](=O)[O-])CC1,-5.89
10,O=c1c(Cl)c(N2CCN(S(=O)(=O)c3ccc(F)cc3)CC2)cnn1-c1cccc(Cl)c1,-29.4
11,CCCCN(CC)Cc1ccc(CNC(=O)Nc2ccccc2)o1,-9.65
12,c1cncc(CSc2nnc3ccc(-c4ccncc4)nn23)c1,-26.7
13,COCCNC(=O)c1cccc(OC2CCN(Cc3cccc(C(C)=O)c3)CC2)c1,6.74
14,CCOC(=O)N1CCC(NC(=O)c2cc3c(-c4ccccc4F)nn(C)c3s2)CC1,13.5
15,COC(=O)c1cccc(S(=O)(=O)N2CCC(C)CC2)c1,-4.23
16,OCC1(Cc2ccccc2)CCCN(C2CCCC2)C1 (stereo not shown),-8.01
17,CCOc1[nH]n(-c2ccccc2)c(=O)c1C=NCc1cccnc1,-48.8
18,COc1ccc(-n2cnc3c(sc4nc(N5CCOCC5)c5c(c43)CCCC5)c2=O)cc1,21.3
19,Cc1csc(NC(=O)CS(=O)(=O)c2ccccc2)n1,-18.1
20,O=C(CSc1nc(-c2ccccc2)cs1)NCc1ccco1,-14.9
21,CCOC(=O)c1cnc2c(C(=O)OC)cccc2c1NCc1ccco1,-70.2
22,Cc1occc1-c1nnc(SCC(=O)Nc2nccs2)n1CCc1ccccc1,-60.3
